The panel holds about 83,000 compounds, 20% with a hit somewhere; the sample as a whole holds those more often.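 How to read the values: 0–100, growth inhibition (40 = 60% inhibited); 0, no net growth; -100 to 0, cell death (-40 = 40% of starting cells died; -100 = all dead).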 Activity calls are given as the source filed them.

The test concerns MCF7 breast. Briefly: NCI-60 one-dose screen, 48 h (100 = growth as untreated, 0 = no growth, -100 = all killed). The note with it: 10 µM. Here is the method: Growth inhibition of the MCF7 human tumor cell line is measured as a screen for anti-cancer activity. Cells are grown in 96 well plates and exposed to the test compound for 48 hours. Compounds are tested at a single concentration, which is 10^-5 M for most compounds. The reported endpoint is percent growth (GI% or GIPRCNT), where numbers from 0 - 100% represent growth inhibition, and numbers from -100% - 0 represent cell death. For example, a value of 40 represents 60% growth inhibition. A value of 0 means no net growth occurred over the course of the experiment. A value of -40 indicates 40% of cells at the beginning of the experiment died by the end of the experiment. A value of -100 means all cells are dead at the end of the experiment.
NCI-60 Human Tumor Cell Lines Screen was performed using the standard one-dose NCI protocol, which is described in more detail at https://dtp.cancer.gov/discovery_development/nci-60/default.htm.
Compounds with GIPRCNT values below 10 were considered active. Activity score was based on GIPRCNT using the following formula: […]
Score is 0 for GIPRCNT values of 100 or above, 50 for GIPRCNT values of 0, and 100 for GIPRCNT values of -100.
With `Cc1cc(O)c(C2=NN(c3ccc(S(N)(=O)=O)cc3)C(c3ccc(N(C)C)cc3)C2)c(C)c1Cl` (stereo not given), the growth was 37.2% (inactive).

As to `Cc1ccc(Cl)cc1Nc1nc(C(F)(F)F)ccc1C(=O)N/N=C/c1c(Cl)cccc1Cl`, the growth was 2.24% (active). The value for `Cc1ccc2nc3[nH]c(=O)[nH]c(=O)c3c(N)c2c1` was 89.3% (inactive); that for `C#CCn1c(-c2cccc(OCCCCl)c2)nc2c1c(=O)n(C)c(=O)n2C` was 84.7% (inactive); that for `N=C(N)c1ccc(-c2ccc(-c3ccccc3)s2)s1` was -71.5% (active). The value for `CC(=O)/C(=C\c1ccc(Cl)cc1)c1ccccc1` was 9.45% (active); that for `CCN(CCCNC(=O)Cc1cc(=O)oc2cc(N(C)C)ccc12)CCNc1ccnc2cc(Cl)ccc12` was 66% (inactive). The value for `C[C@@H]1N=C(c2ccc(Br)cc2)Nc2nc3ccccn3c2C1=O` was 20.9% (inactive); that for `Cc1cccc2c1O/C(=C\c1ncc([N+](=O)[O-])n1C)C2=O` was 2.72% (active). For the molecule `COCCOC(=O)NC(=O)Nc1ccc(C(=O)c2ccc(Cl)cc2)cc1`, the growth is 19.5% (inactive). With `CCc1cc2n(n1)-c1ncc(C(=O)OC)cc1Oc1ccccc1-2`, the growth was 97.4% (inactive). The value for `CCOc1ccc(-n2cc(-c3ccc(N(C)C)cc3)[n+]3c2CCCCC3)cc1` was 5.05% (active). The value for `Cc1ccccc1C1=N[C@@H](Cc2ccccc2)C(=O)c2c(nc3ccccn23)N1` was 84.9% (inactive). `O=C(NCCCl)c1cc(Cl)cc(Cl)c1`: the growth is 96.2% (inactive). The value for `CC(C)(C)CC(C)(C)c1ccc(O)c(Cc2ccc(Cl)cc2Cl)c1` was -88.9% (active); that for `COc1cc(/C=C2\C(=O)Nc3cc(C)c(O)cc32)cc(OC)c1OC` was 25.7% (inactive).

On to `Clc1cc(Cl)c(Cl)c(-c2nc(-c3cccnc3)cs2)c1`, for which the growth is 63.6% (inactive). Regarding `NC(=O)C1CCCN(Cc2c[nH]c3ccccc23)C1` (stereo not given), the growth was 101% (inactive). The value for `COCCOC(=O)NC(=O)Nc1ccc(/C(=N/O)c2ccc(Cl)cc2)cc1` was 14.3% (inactive); that for `CCCCCCCOc1cccc(/C=C2/C(=O)N=C3SCCCN32)c1` was 29.4% (inactive). The value for `Cc1ccc(C)c2c1sc1nc3n[nH]c(N)c3c(=N)n12` was 103% (inactive); that for `COC(=O)c1cnc2c(c1)Oc1ccc(Cl)cc1-c1cc(C)nn1-2` was 83.4% (inactive); that for `COc1ccc(-c2nnc(SCC(=O)c3ccccc3)o2)cc1` was 104% (inactive). The value for `COc1ccc(C(=O)/C=C/c2cc(-c3ccc(OC)c(OC)c3)n[nH]2)cc1OC` was 4.18% (active); that for `CCOC(=O)[C@@H](Cc1ccccc1)NC(=O)c1[nH]c2ccc(Cl)cc2c(=O)c1C` was 96.8% (inactive); that for `COc1ccc(-c2nnc(SC/C(=N\O)c3ccccc3)o2)cc1` was 104% (inactive).

In the case of `COC(=O)CCCCCCCCC(C)c1ccc(C(C)=O)cc1` (stereo not given), the growth was 118% (inactive). For `O=NN(CCCl)C(=O)NCc1ccc(-c2ccc(CNC(=O)N(CCCl)N=O)cc2)cc1`, the growth is 96.1% (inactive).

Turning to `COc1cc(NS(C)(=O)=O)ccc1Nc1c2ccc(Cl)cc2nc2c(OC)cccc12`, the growth is 23.7% (inactive). As for `Cc1ccc(S(=O)(=O)N2CCc3ccccc3CC2)cc1`, the growth was 60.7% (inactive).

Turning to `COc1ccc(-c2cn[nH]c2-c2cc(OC)c(OC)c(OC)c2)cc1`, the growth is 5.37% (active).

Turning to `CCCCCCCCCCCC(c1ccccc1)N(C)C` (stereo not given), the growth was 91.3% (inactive). The value for `CCN(CC)CCOC(=O)c1ccc(NC(=O)Nc2cccc(Cl)c2)cc1` was 95% (inactive); that for `Nc1cc2c(cc1Cl)-c1ccc(Cl)cc1C2=O` was 42.1% (inactive); that for `CC(=O)CS(C)(=O)=O` was 105% (inactive). The value for `c1ccc(OCCC[P+](c2ccccc2)(c2ccccc2)c2ccccc2)cc1` was 4.3% (active); that for `CCCCCC(=O)N1c2ccccc2NC2=C(C(=O)CC(c3ccc(OC)c(OC)c3)C2)C1c1ccc(C(F)(F)F)cc1` (stereo not given) was 50.2% (inactive); that for `CC1(C)CC(=O)c2c(nc3ccc(Cl)cc3c2-c2ccccc2)C1` was 86.3% (inactive). The value for `COc1cc(-c2nc(-c3nnc(-c4cccnc4)o3)c3ccccn23)cc(OC)c1OC` was 107% (inactive); that for `COc1ccc(C2=Cc3ccc(OC(C)=O)cc3OC2)cc1` was 101% (inactive).
